# Laboratory results as given in the supplement of paper PMC9135407.
# Structures can show the parent of a compound that is named as a salt. Out of some 5,800 compounds screened, about 620 (11%) showed activity. What follows is part of a selection rich in actives, with near analogues and random picks from the rest. Values without a mark were called inactive.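 Rule for the calls: active = score above a cut-off or among the top three wells of a plate; in these data no inactive exceeds 0.85.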
# Test system: primary human hepatic stellate cells (donor 1)
# Experiment: scaled lipid accumulation score (0 = DMSO-like, 1 = nortriptyline-like); higher = stronger HSC inactivation (lipid re-accumulation), active = hit call of the paper
# Conditions: 48 h
# [1] = library stock concentration: 80 uM
# [2] = library stock concentration: 400 uM
# [3] = library stock concentration: 2 mM
# [4] = library stock concentration: 10 mM
# [5] = library stock concentration: 3.33 mM
# [6] = library stock concentration: 1 mM
structure (smiles),measurement,setting,value
Nc1cccc2c1CN(C1CCC(=O)NC1=O)C2=O (stereo unspecified) [Lenalidomide],scaled lipid accumulation score,[1],0.004
same,scaled lipid accumulation score,[2],0.005
same,scaled lipid accumulation score,[3],≤ -0.001
same,scaled lipid accumulation score,[4],≤ -0.001
Nc1cccc2c1CN(C1CCC(=O)NC1=O)C2=O (stereo unspecified) [Lenalidomide (CC-5013)],scaled lipid accumulation score,[5],0.003
same,scaled lipid accumulation score,[4],≤ 0
Nc1nc2[nH]cnc2c(=S)[nH]1 [Thioguanine],scaled lipid accumulation score,[4],≤ 0
same,scaled lipid accumulation score,library stock concentration: 12 mM,≤ 0
O=C(NCCCCCCNC(=O)ON=C1CCCCC1)ON=C1CCCCC1,scaled lipid accumulation score,[4],0.062
same,scaled lipid accumulation score,library stock concentration: 12.7 mM,0.056
CNC(=O)c1ccc(Nc2cc(Nc3ccccc3S(=O)(=O)C(C)C)c3cc[nH]c3n2)nc1,scaled lipid accumulation score,[1],0.027
same,scaled lipid accumulation score,[2],0.02
same,scaled lipid accumulation score,[3],0.04
same,scaled lipid accumulation score,[4],≤ 0
Cc1coc2c1C(=O)C(=O)c1c-2ccc2c(C)cccc12 [Tanshinone I],scaled lipid accumulation score,[5],≤ 0
same,scaled lipid accumulation score,[4],≤ 0
CCCCC/C=C\C/C=C\C/C=C\C/C=C\CCCC(=O)O [Arachidonic Acid],scaled lipid accumulation score,[6],≤ 0
"CCCCC/C=C\C/C=C\C/C=C\C/C=C\CCCC(=O)O [Arachidonic acid (20:4, n-6)]",scaled lipid accumulation score,[6],≤ -0.021
Cc1ccc(C(=O)Nc2cccc(C(F)(F)F)c2)cc1-c1ccc2nc(NCCN3CCOCC3)ncc2c1 [listing 1 of 2 here],scaled lipid accumulation score,[4],1.34 (active)
COc1ccc(N(C(=O)Oc2cc(C(=O)Nc3cccc(C(F)(F)F)c3)ccc2C)c2ccnc(Nc3ccc(N4CCN(C)CC4)cc3)n2)c(OC)c1,scaled lipid accumulation score,[1],0.07
same,scaled lipid accumulation score,[2],0.248
same,scaled lipid accumulation score,[3],0.495
same,scaled lipid accumulation score,[4],0.396
Cc1ccc(C(=O)Nc2cccc(C(F)(F)F)c2)cc1-c1ccc2nc(NCCN3CCOCC3)ncc2c1 [listing 2 of 2 here],scaled lipid accumulation score,[2],≤ -0.005
same,scaled lipid accumulation score,[3],0.748
CCCCCC(=O)/C=C/C=O [4-oxo-2-Nonenal],scaled lipid accumulation score,[6],≤ 0
COc1ccc(-c2cc(=O)c3c(O)cc(O)cc3o2)cc1 [Acacetin],scaled lipid accumulation score,,≤ 0
same,scaled lipid accumulation score,[4],≤ -0.027
Cc1cc(Nc2ncc(Cl)c(Nc3ccccc3S(=O)(=O)C(C)C)n2)c(OC(C)C)cc1C1CCNCC1,scaled lipid accumulation score,[5],0.582
same,scaled lipid accumulation score,[4],0.131
Cc1cc(Nc2ncc(Cl)c(Nc3ccccc3S(=O)(=O)C(C)C)n2)c(OC(C)C)cc1C1CCNCC1 [Ceritinib],scaled lipid accumulation score,[1],0.312
same,scaled lipid accumulation score,[2],0.357
same,scaled lipid accumulation score,[3],0.663
same,scaled lipid accumulation score,[4],≤ 0
CN(C)S(=O)(=O)c1ccc2c(c1)/C(=C/c1cc3c([nH]1)CCCC3)C(=O)N2 [listing 1 of 3 here],scaled lipid accumulation score,[6],0.413 (active)
CN(C)S(=O)(=O)c1ccc2c(c1)/C(=C/c1cc3c([nH]1)CCCC3)C(=O)N2 [listing 2 of 3 here],scaled lipid accumulation score,[4],0.958 (active)
O=C1Nc2ccc(Br)cc2/C1=C/c1cc2c([nH]1)CCCC2 [VEGF Receptor 2 Kinase Inhibitor II],scaled lipid accumulation score,[5],0.454
CN(C)S(=O)(=O)c1ccc2c(c1)/C(=C/c1cc3c([nH]1)CCCC3)C(=O)N2 [listing 3 of 3 here],scaled lipid accumulation score,[5],0.613
COc1cc(OC)c(C=C2C(=O)Nc3ccccc32)c(OC)c1,scaled lipid accumulation score,[5],≤ 0
same,scaled lipid accumulation score,[4],≤ 0
O=C1Nc2ccccc2/C1=C\c1c(Cl)[nH]c2ccccc12,scaled lipid accumulation score,[1],≤ -0.001
same,scaled lipid accumulation score,[2],≤ -0.001
same,scaled lipid accumulation score,[3],≤ -0.001
same,scaled lipid accumulation score,[4],0.116
"CCCCC[C@H](O)CC[C@@H]1[C@@H](CCCCCCC(=O)O)[C@@H](O)C[C@H]1O [13,14-dihydro Prostaglandin F1.alpha.]",scaled lipid accumulation score,[6],≤ 0
NCc1c[nH]c(=S)n1C1CCc2c(F)cc(F)cc2C1 [(R)-Nepicastat HCl],scaled lipid accumulation score,[5],≤ 0
same,scaled lipid accumulation score,[4],0.361
CC(=NNC(=S)N1CCC1)c1ccccn1,scaled lipid accumulation score,[5],0.164
same,scaled lipid accumulation score,[4],0.375
CCCCC1(C2CCCC2)Cc2cc(OCC(=O)O)c(Cl)c(Cl)c2C1=O (stereo in doubt) [R(+)-Butylindazone],scaled lipid accumulation score,[4],0.139
CN(CC(=O)N(Cc1ccc(C2CCCCC2)cc1)c1ccc(C(=O)O)cc1)S(=O)(=O)c1c(F)c(F)c(F)c(F)c1F,scaled lipid accumulation score,[5],≤ -0.009
same,scaled lipid accumulation score,[4],0.483
CCCCC[C@H](O)/C=C/[C@@H]1[C@@H](C/C=C\CCCC(=O)N(C)C)[C@@H](O)C[C@H]1O [Prostaglandin F2.alpha. dimethyl amide],scaled lipid accumulation score,[6],≤ 0
CC(C)N(CCC(=O)c1ccc2ccccc2c1)Cc1ccccc1.Cl [listing 1 of 2 here],scaled lipid accumulation score,[4],0.966 (active)
CC(C)N(CCC(=O)c1ccc2ccccc2c1)Cc1ccccc1,scaled lipid accumulation score,[5],0.613
same,scaled lipid accumulation score,[4],0.619
CC(COc1ccccc1)N(CCCl)Cc1ccccc1 (stereo unspecified) [Phenoxybenzamine hydrochloride],scaled lipid accumulation score,,0.065
same,scaled lipid accumulation score,library stock concentration: 5.9 mM,≤ 0
CC(C)NCC(O)c1ccc2ccccc2c1 (stereo unspecified) [Pronethalol hydrochloride],scaled lipid accumulation score,,0.369
same,scaled lipid accumulation score,[4],0.221
C=CC(=O)c1ccc2ccccc2c1,scaled lipid accumulation score,[4],0.015
CC(COc1ccccc1)N(CCCl)Cc1ccccc1 (stereo unspecified) [Dibenzyline],scaled lipid accumulation score,[4],0.174
CC(C)NCC(O)c1ccc2ccccc2c1 (stereo unspecified) [Pronethalol HCl],scaled lipid accumulation score,library stock concentration: 8.7 mM,0.224
CC(COc1ccccc1)N(CCCl)Cc1ccccc1 (stereo unspecified) [Phenoxybenzamine HCl],scaled lipid accumulation score,[5],≤ 0
same,scaled lipid accumulation score,library stock concentration: 6.6 mM,0.025
same,scaled lipid accumulation score,[4],≤ 0
CC(C)NCC(O)c1ccc2ccccc2c1 (stereo unspecified) [Pronetalol hydrochloride],scaled lipid accumulation score,[4],0.107
CC(COc1ccccc1)N(CCCl)Cc1ccccc1 (stereo unspecified) [Phenoxybenzamine],scaled lipid accumulation score,library stock concentration: 16.5 mM,≤ -0.012
CC(C)N(CCC(=O)c1ccc2ccccc2c1)Cc1ccccc1.Cl [listing 2 of 2 here],scaled lipid accumulation score,[4],1.1 (active)
CCCCCCCCCCCCCCCCOC[C@H](COP(=O)([O-])OCCCCCC[N+](C)(C)C)OC(C)=O [Hexanolamino PAF C-16],scaled lipid accumulation score,[6],≤ 0
Cc1ccc(-n2[nH]c(C)c(N=Nc3cccc(-c4cccc(C(=O)O)c4)c3O)c2=O)cc1C [Eltrombopag],scaled lipid accumulation score,[5],0.081
same,scaled lipid accumulation score,[4],0.077
COc1cccc2cc(-c3nc([C@H]4CC[C@H](C(=O)O)CC4)n4ncnc(N)c34)[nH]c12,scaled lipid accumulation score,[1],≤ 0
same,scaled lipid accumulation score,[2],0.061
same,scaled lipid accumulation score,[3],≤ 0
same,scaled lipid accumulation score,[5],0.043
same,scaled lipid accumulation score,[4],≤ 0
C[C@H]1C[C@@H]2[C@H]([C@@H](O)C[C@@]3(C)[C@H]2CC[C@]3(O)C(=O)COC(=O)CCC(=O)O)[C@@]2(C)C=CC(=O)C=C12 [Methylprednisolone sodium succinate],scaled lipid accumulation score,library stock concentration: 4 mM,0.015
N#CSc1cc(SC#N)c(N)nc1N,scaled lipid accumulation score,[5],0.46
same,scaled lipid accumulation score,[4],0.53
NC(Cn1ccc(=O)c(O)c1)C(=O)O (stereo unspecified) [Mimosine],scaled lipid accumulation score,,≤ 0
same,scaled lipid accumulation score,[4],≤ 0
CCCCC[C@H](O)/C=C/[C@H]1CC[C@H](O)[C@@H]1CCCCCCC(=O)O [11-deoxy Prostaglandin F1.alpha.],scaled lipid accumulation score,[6],≤ 0
"CCCCC(C)(C)[C@H](O)/C=C/[C@H]1CCC(=O)[C@@H]1C/C=C\CCCC(=O)O [11-deoxy-16,16-dimethyl Prostaglandin E2]",scaled lipid accumulation score,[6],0.098
Cl.OCCN1CCN(CC/C=C2/c3ccccc3Sc3ccc(Cl)cc32)CC1 [Zuclopenthixol hydrochloride],scaled lipid accumulation score,,0.995 (active)
CN1CCN(CCCN2c3ccccc3Sc3ccc(S(=O)(=O)N(C)C)cc32)CC1 [Thioproperazine dimesylate],scaled lipid accumulation score,,0.733
CN1CCN(CC/C=C2/c3ccccc3Sc3ccc(S(=O)(=O)N(C)C)cc32)CC1 [Thiothixene],scaled lipid accumulation score,[4],0.435
Cl.Cl.OCCN1CCN(CC/C=C2/c3ccccc3Sc3ccc(C(F)(F)F)cc32)CC1 [cis-(Z)-Flupenthixol dihydrochloride],scaled lipid accumulation score,[4],1.01 (active)
CN1CCN(CC/C=C2\c3ccccc3Sc3ccc(S(=O)(=O)N(C)C)cc32)CC1 [Thiothixene],scaled lipid accumulation score,library stock concentration: 4.5 mM,0.856 (active)
CN1CCN(CC/C=C2/c3ccccc3Sc3ccc(S(=O)(=O)N(C)C)cc32)CC1,scaled lipid accumulation score,[4],0.722
CCCCC[C@H](O)C/C=C1/C(=O)C=C[C@@H]1C/C=C\CCCC(=O)O [D12-Prostaglandin J2],scaled lipid accumulation score,[6],≤ -0.021
CC(=N)NCc1cccc(CN)c1 [1400W dihydrochloride],scaled lipid accumulation score,[4],≤ -0.006
Cc1oc(S(=O)(=O)N2CCCCC2)cc1NC(=O)Nc1ccccc1,scaled lipid accumulation score,[6],≤ 0
Cc1cc(/N=N/c2cc(S(=O)(=O)O)c(C)cc2C)c(N)cc1O [Ischemin],scaled lipid accumulation score,[1],≤ 0
same,scaled lipid accumulation score,[2],≤ 0
same,scaled lipid accumulation score,[3],≤ 0
same,scaled lipid accumulation score,[4],≤ 0
COC(=O)CC(NC(=O)C(C)NC(=O)C(NC(=O)OCc1ccccc1)C(C)C)C(=O)CF (stereo unspecified),scaled lipid accumulation score,[5],≤ 0
same,scaled lipid accumulation score,[4],0.101
Cc1cc(C)c(S(=O)(=O)Nc2ccccc2C(F)(F)F)c(C)c1,scaled lipid accumulation score,[4],0.002
CC/C=C\C/C=C\C/C=C\C/C=C\C/C=C\CCCC(=O)O [Eicosapentaenoic Acid],scaled lipid accumulation score,[6],0.001
CC/C=C\C/C=C\C/C=C\C/C=C\C/C=C\CCCC(=O)O [Eicosapentaenoic acid (20:5 n-3)],scaled lipid accumulation score,[6],0.009
CCCC[C@H](CCC(=O)O)NC(=O)CCCCCCc1ccccc1,scaled lipid accumulation score,[6],≤ 0
CCCCCCCCCCCCCCCC(=O)OCC(COP(=O)(O)O)OC(=O)CCCCCCCCCCCCCCC (stereo unspecified) [Dipalmitoylphosphatidic acid],scaled lipid accumulation score,[6],≤ -0.021
CC1(C)CCC(c2ccc(Cl)cc2)=C(CN2CCN(c3ccc(C(=O)NS(=O)(=O)c4ccc(N[C@H](CCN5CCOCC5)CSc5ccccc5)c(S(=O)(=O)C(F)(F)F)c4)cc3)CC2)C1 [ABT-263 (Navitoclax)],scaled lipid accumulation score,[5],0.024
same,scaled lipid accumulation score,[4],0.048
